# Source: PubChem BioAssay (NCATS)
# Records with an inconclusive call do not appear. Entries that show only a call come without a potency. Calls of active or inactive are those of the source. Unless noted, the call rests on the fitted dose curve; in most records, active means well fitted curve in the direction sought with a large enough effect; inconclusive means small, poorly fitted or top-dose-only effect, or another doubt; inactive means no such curve, though single readings can be large; an effect the other way counts as inactive or inconclusive.
# Legend:
# [1] = target: T1, Tyrosine-protein phosphatase non-receptor type substrate 1 (Homo sapiens) + Leukocyte surface antigen CD47 (Homo sapiens) (UniProt P78324+Q08722); assay: CD47-SIRPalpha protein protein interaction - HTRF assay qHTS validation (AID 1347058; active means well fitted curve in the direction sought with a large enough effect in the signal ratio, not every such curve was filed as active; the % refers to the signal ratio; further: series mostly up to about 38 µM)
# T1 sequence (P78324 whole entry, looked up, the tested form may be a part): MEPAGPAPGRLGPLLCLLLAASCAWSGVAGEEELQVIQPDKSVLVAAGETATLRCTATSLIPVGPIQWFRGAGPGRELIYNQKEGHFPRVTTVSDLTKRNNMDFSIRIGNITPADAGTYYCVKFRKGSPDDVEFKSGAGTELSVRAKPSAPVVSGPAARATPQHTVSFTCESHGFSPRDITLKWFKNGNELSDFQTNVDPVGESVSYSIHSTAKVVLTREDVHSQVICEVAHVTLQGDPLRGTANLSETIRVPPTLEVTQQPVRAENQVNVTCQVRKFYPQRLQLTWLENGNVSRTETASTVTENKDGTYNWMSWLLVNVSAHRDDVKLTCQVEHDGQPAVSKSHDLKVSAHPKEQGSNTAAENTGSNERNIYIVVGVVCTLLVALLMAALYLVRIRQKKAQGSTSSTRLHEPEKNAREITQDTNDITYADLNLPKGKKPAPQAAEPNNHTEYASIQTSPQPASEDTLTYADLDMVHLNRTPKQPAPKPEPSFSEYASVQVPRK
# T1 sequence (Q08722 whole entry, looked up, the tested form may be a part): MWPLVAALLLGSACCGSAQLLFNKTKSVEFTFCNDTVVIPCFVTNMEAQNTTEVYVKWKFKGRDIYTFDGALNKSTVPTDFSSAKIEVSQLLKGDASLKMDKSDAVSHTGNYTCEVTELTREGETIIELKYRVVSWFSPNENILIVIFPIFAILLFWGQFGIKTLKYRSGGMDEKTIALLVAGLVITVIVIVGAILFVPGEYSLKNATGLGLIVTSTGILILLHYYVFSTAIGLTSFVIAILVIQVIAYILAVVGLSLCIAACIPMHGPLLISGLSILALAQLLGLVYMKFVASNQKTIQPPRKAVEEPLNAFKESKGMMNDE
# How it was run: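 Soluble extracellular domains (6His-CD47, Avi-tag-biotinylated SIRPalpha) in PBS pH 7.4 with 0.05% IGEPAL CA-630. Compounds were preincubated 30 min at RT with CD47 and anti-His-Eu, then SIRPalpha and SAV-XL665 were added. TR-FRET 665/615 ratio.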
# [2] = target: T1, Tyrosine-protein phosphatase non-receptor type substrate 1 (Homo sapiens) + Leukocyte surface antigen CD47 (Homo sapiens); assay: CD47-SIRPalpha protein protein interaction - Alpha assay qHTS validation (AID 1347059);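 further: bead proximity luminescence from CD47 binding SIRPalpha after compound preincubation with SIRPalpha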; further: potency means the concentration at half of the fitted maximal effect
# How it was run: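 AlphaScreen signal between CD47-His (12.5 nM) and biotin-SIRPalpha (25 nM) soluble extracellular domains, bead-captured via Ni-NTA and streptavidin. Compounds, in 7-point titrations, met SIRPalpha 30 min before CD47; PBS pH 7.4 with 0.05% IGEPAL.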
# [3] = qHTS for Inhibitors of the Functional Ribonucleoprotein Complex (vRNP) of Lassa (LASV) Arenavirus: LASV Primary Screen - GLuc reporter signal (AID 1347082; calls by dose curve; tested in HEK293 reporter line; further: series mostly up to about 57 µM; nearly all actives have a fitted effect of over 60% in size)
# [4] = qHTS for Inhibitors of the Functional Ribonucleoprotein Complex (vRNP) of Lassa (LASV) Arenavirus: Viability assay - alamar blue signal for LASV Primary Screen (AID 1347083; calls by dose curve; tested in HEK293 reporter line; further: nearly all actives have a fitted effect of over 80% in size; further: potency means the concentration at half of the fitted maximal effect)
# [5] = qHTS for Inhibitors of the Functional Ribonucleoprotein Complex (vRNP) of Lymphocytic Choriomeningitis Arenaviruses (LCMV): Viability assay - alamar blue signal for LCMV Primary Screen (AID 1347085; calls by dose curve; tested in HEK293 reporter line; further: nearly all actives have a fitted effect of over 80% in size; further: potency means the concentration at half of the fitted maximal effect)
# [6] = target: Nucleoprotein (Lymphocytic choriomeningitis virus (strain Armstrong)) (UniProt P09992); assay: qHTS for Inhibitors of the Functional Ribonucleoprotein Complex (vRNP) of Lymphocytic Choriomeningitis Arenaviruses (LCMV): LCMV Primary Screen - GLuc reporter signal (AID 1347086; calls by dose curve; further: series mostly up to about 57 µM; nearly all actives have a fitted effect of over 70% in size)
# Chain of Nucleoprotein (Lymphocytic choriomeningitis virus (strain Armstrong)) (P09992 whole entry, looked up): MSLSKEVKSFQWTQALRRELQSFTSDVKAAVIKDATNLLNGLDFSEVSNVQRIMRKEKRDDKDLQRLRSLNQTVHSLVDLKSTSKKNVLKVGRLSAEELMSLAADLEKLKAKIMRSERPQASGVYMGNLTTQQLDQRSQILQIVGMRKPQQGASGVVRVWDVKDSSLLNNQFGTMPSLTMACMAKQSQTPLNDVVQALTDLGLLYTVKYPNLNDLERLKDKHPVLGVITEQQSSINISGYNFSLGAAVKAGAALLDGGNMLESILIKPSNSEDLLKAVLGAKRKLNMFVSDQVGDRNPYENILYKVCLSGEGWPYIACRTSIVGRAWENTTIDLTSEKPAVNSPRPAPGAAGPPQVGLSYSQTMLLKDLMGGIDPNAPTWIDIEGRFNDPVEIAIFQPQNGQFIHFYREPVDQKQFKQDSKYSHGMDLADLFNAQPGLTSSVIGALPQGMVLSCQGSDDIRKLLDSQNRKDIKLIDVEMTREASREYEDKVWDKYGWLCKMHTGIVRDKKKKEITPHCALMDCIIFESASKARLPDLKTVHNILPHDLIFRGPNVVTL
# [7] = target: Parathyroid hormone/parathyroid hormone-related peptide receptor (Homo sapiens) (UniProt Q03431); assay: qHTS for PTHR1 Agonists: Optimization Screen against the NCGC LOPAC library (AID 1347079);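 further: GloSensor cAMP luminescence in HEK-293 GP2 cells expressing human PTHR1 with IBMX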
# Chain of Parathyroid hormone/parathyroid hormone-related peptide receptor (Homo sapiens) (Q03431 whole entry, looked up): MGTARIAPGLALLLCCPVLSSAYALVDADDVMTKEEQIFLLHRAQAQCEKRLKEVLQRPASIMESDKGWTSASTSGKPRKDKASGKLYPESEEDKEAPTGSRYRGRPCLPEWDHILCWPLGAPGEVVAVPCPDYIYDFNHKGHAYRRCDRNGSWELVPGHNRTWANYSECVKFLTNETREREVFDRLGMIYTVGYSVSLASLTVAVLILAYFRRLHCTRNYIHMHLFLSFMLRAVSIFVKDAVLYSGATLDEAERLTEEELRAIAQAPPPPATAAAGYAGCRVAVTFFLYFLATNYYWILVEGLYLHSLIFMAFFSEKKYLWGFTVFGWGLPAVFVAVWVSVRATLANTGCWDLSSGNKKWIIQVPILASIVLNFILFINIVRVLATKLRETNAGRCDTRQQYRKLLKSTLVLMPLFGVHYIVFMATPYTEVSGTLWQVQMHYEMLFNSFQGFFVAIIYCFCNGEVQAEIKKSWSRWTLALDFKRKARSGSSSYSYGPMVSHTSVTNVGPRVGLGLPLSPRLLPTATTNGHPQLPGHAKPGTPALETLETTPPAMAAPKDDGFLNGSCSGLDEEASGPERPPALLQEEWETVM
# How it was run: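 Signal increase flags agonism. GP2 cells, derived from HEK-293, express human PTHR1 and a GloSensor cAMP construct.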
SMILES,outcome [1],Potency [2],Potency [3],Potency [4],Potency [5],Potency [6],Potency [7]
Cc1cc([C@@H]2CCCN2C)on1,inactive,inactive,inactive,inactive,inactive,inactive,–
CCCN1CCC[C@@H](c2cccc(O)c2)C1,inactive,inactive,inactive,inactive,inactive,inactive,inactive
CC(C)(C)c1o[nH]c(=O)c1CC(N)C(=O)O (stereo not given),inactive,inactive,inactive,inactive,–,–,–
CC(C)NP(=O)(NC(C)C)OP(=O)(NC(C)C)NC(C)C,inactive,inactive,inactive,inactive,inactive,inactive,inactive
Cc1o[nH]c(=O)c1CC(N)C(=O)O (stereo not given),inactive,inactive,inactive,inactive,inactive,inactive,–
NC(=O)CI,inactive,inactive,inactive,inactive,inactive,inactive,–
c1ccc2c(c1)[I+]c1ccccc1-2,inactive,inactive,–,1580 nM (active),6310 nM (active),–,inactive
Oc1ccc2c3c1O[C@H]1c4[nH]c5ccccc5c4C[C@@]4(O)C(C2)N(CC2CC2)CCC314 (stereo not given in full),inactive,inactive,inactive,inactive,inactive,inactive,–
NC(=O)COc1c(F)cc(SCCNS(=O)(=O)c2ccccc2)cc1F,inactive,inactive,inactive,inactive,inactive,inactive,–
NNC(=O)c1ccc(O)cc1,inactive,inactive,inactive,inactive,inactive,inactive,–
NNC(N)=O,inactive,inactive,inactive,inactive,inactive,inactive,inactive
OC1CCCCC1N1CCC(c2ccccc2)CC1 (stereo not given),inactive,inactive,inactive,inactive,inactive,inactive,inactive
Cc1c2ccncc2c(C)c2c1[nH]c1ccccc12,inactive,inactive,inactive,–,–,inactive,inactive
c1ccc2c(N3CCNCC3)cccc2c1,inactive,inactive,inactive,inactive,inactive,inactive,inactive
NCCCP(=O)(O)O,inactive,inactive,inactive,inactive,inactive,inactive,inactive
Nc1ccc(CCN2CCN(c3cccc(C(F)(F)F)c3)CC2)cc1,inactive,inactive,inactive,inactive,inactive,inactive,inactive
CC(N)Cc1c[nH]c2ccc(OCc3cccs3)cc12 (stereo not given),inactive,inactive,inactive,inactive,inactive,inactive,–
CP(=O)(O)C1=CCNCC1,inactive,inactive,inactive,inactive,inactive,inactive,inactive
NCCc1c[nH]c2ccc(C(N)=O)cc12,inactive,inactive,inactive,inactive,inactive,inactive,inactive
CCCN1CC[C@@H]2c3cc(O)ccc3CC[C@@H]21,inactive,inactive,inactive,inactive,inactive,inactive,inactive
CC(=O)c1c(O)c(C)c(O)c(Cc2c(O)c3c(c(C(=O)/C=C/c4ccccc4)c2O)OC(C)(C)C=C3)c1O,–,16500 nM (active),inactive,inactive,inactive,inactive,inactive
O=C1/C(=C/c2ccccc2)C[C@@]2(O)[C@H]3Cc4ccc(O)c5c4[C@@]2(CCN3CC2CC2)[C@H]1O5,–,inactive,–,–,–,–,–

SMILES,outcome [1],Potency [2],Potency [3],Potency [4],Potency [5],Potency [6],Potency [7]
COc1ccc2c(c1)C13CCCCC1C(C2)N(C)CC3 (stereo not given),–,inactive,inactive,inactive,inactive,inactive,–
NC(C(=O)O)c1cc(=O)[nH]o1 (stereo not given),–,inactive,inactive,inactive,inactive,inactive,inactive
Cc1sc2ccccc2c1CC1=NCCN1,–,inactive,inactive,inactive,inactive,inactive,inactive
O=[N+]([O-])c1ccc2nc(N3CCNCC3)ccc2c1,–,inactive,inactive,inactive,inactive,inactive,inactive
N[C@@H](Cn1ccc(=O)[nH]c1=O)C(=O)O,–,–,inactive,inactive,inactive,inactive,inactive
C[N+](C)(C)CC#CCN1CCCC1=O,inactive,inactive,inactive,inactive,inactive,inactive,–
C[C@@H]1O[C@H](C[N+](C)(C)C)CS1,–,–,inactive,inactive,inactive,inactive,inactive
C[C@H](N)CN1CCc2ccc(Br)cc21,–,inactive,inactive,inactive,inactive,inactive,inactive
CCCN(CCC)CCc1c[nH]c2ccc(C(N)=O)cc12,–,–,inactive,inactive,inactive,inactive,inactive
C=CCN1CC[C@]23c4c5ccc(O)c4O[C@H]2/C(=N/NC(=O)c2ccccc2)CC[C@@]3(O)[C@H]1C5,–,–,inactive,inactive,inactive,inactive,inactive
O=c1ccc2[nH]cc(C3=CCNCC3)c2[nH]1,–,inactive,–,–,–,–,–
O=[N+]([O-])/C=C/c1ccc2c(c1)OCO2,–,inactive,inactive,–,inactive,inactive,inactive
O=S1(=O)N(CCN2CC=C(c3c[nH]c4cc(F)ccc34)CC2)c2cccc3c2N1CCC3,–,inactive,inactive,inactive,inactive,inactive,inactive
CC(N)Cc1c[nH]c2ccc(O)cc12 (stereo not given),inactive,inactive,inactive,inactive,inactive,inactive,–
COc1ccc(CNC(=O)/C=C/c2ccc3[nH]cc(CCN(C)C)c3c2)cc1,–,inactive,inactive,inactive,inactive,inactive,–
CCCn1c(C)c(C(=O)c2ccc3ccccc3c2)c2ccccc21,–,–,inactive,inactive,inactive,inactive,inactive
Oc1ccc2c3c1O[C@H]1c4oc5ccccc5c4C[C@@]4(O)C(C2)N(CC2CC2)CCC314 (stereo not given in full),inactive,–,–,inactive,inactive,–,–
NC(N)=Nc1ccc2[nH]c3c(c2c1)C[C@@]1(O)[C@H]2Cc4ccc(O)c5c4[C@@]1(CCN2CC1CC1)[C@H]3O5,–,inactive,inactive,inactive,inactive,inactive,inactive
CN1CCC(c2c[nH]c3ccc(O)cc23)CC1,–,inactive,inactive,inactive,inactive,inactive,inactive
NCC(CP(=O)(O)O)c1ccc(Cl)cc1 (stereo not given),–,inactive,inactive,inactive,inactive,inactive,–
CCCN1CCc2cc(O)cc3c2[C@H]1Cc1ccc(O)c(O)c1-3,–,inactive,inactive,inactive,inactive,inactive,inactive
CN1CC[C@@]2(C)c3cc(O)ccc3N(C)C12 (stereo not given in full),–,inactive,inactive,inactive,inactive,inactive,inactive

SMILES,outcome [1],Potency [2],Potency [3],Potency [4],Potency [5],Potency [6],Potency [7]
CC(=O)OCC1=C(C(=O)O)N2C(=O)[C@@H](NC(=O)CCC[C@@H](N)C(=O)O)[C@H]2SC1,–,414 nM (active),inactive,inactive,inactive,inactive,inactive
CN1CCc2cccc(Cl)c2CC1,–,inactive,inactive,inactive,inactive,inactive,–
CN1CCc2cc(O)cc3c2[C@H]1Cc1ccc(O)c(O)c1-3,–,inactive,inactive,inactive,inactive,inactive,inactive
CN1CC[C@@]2(C)c3cc(OC(=O)Nc4ccccc4)ccc3N(C)[C@@H]12,–,inactive,inactive,inactive,inactive,inactive,inactive
CCCn1c(=O)c2[nH]c(C3CCCC3)nc2n(CCCOC(=O)c2ccc(S(=O)(=O)F)cc2)c1=O,inactive,inactive,inactive,inactive,inactive,inactive,–
O=[N+]([O-])c1cc(O)c(O)c([N+](=O)[O-])c1,–,inactive,inactive,inactive,inactive,inactive,inactive
C=CCN1CCc2cccc3c2[C@H]1Cc1ccc(O)c(O)c1-3,–,–,inactive,inactive,inactive,inactive,inactive
C[C@]12Cc3cn4c(nc3C=C1CCC1C2CC[C@@]2(C)[C@H]1CC[C@@]2(O)C#N)nc1ccccc14 (stereo not given in full),–,inactive,–,–,–,–,inactive
CCCN1CCc2cccc3c2[C@H]1Cc1ccc(O)c(O)c1-3,–,inactive,inactive,inactive,inactive,inactive,–
O=C1CC[C@@]2(O)C3Cc4ccc(O)c5c4C2(CCN3CC2CC2)[C@H]1O5 (stereo not given in full),inactive,inactive,inactive,inactive,inactive,inactive,–
C[C@H](N)Cc1cccc(C(F)(F)F)c1,inactive,inactive,inactive,inactive,inactive,inactive,–
CC(N)[C@H](O)c1ccc(O)c(O)c1 (stereo not given in full),–,inactive,inactive,inactive,inactive,inactive,–
N[C@@H](Cn1oc(=O)[nH]c1=O)C(=O)O,–,inactive,inactive,inactive,inactive,inactive,inactive
NC(Cc1cc(O)c(O)cc1O)C(=O)O (stereo not given),–,927 nM (active),inactive,inactive,inactive,inactive,inactive
COc1ccc2c(c1)[C@@]13CCCC[C@H]1[C@@H](C2)NCC3,–,–,inactive,inactive,inactive,inactive,inactive
NC(Cc1ccc(N(CCCl)CCCl)cc1)C(=O)O (stereo not given),–,–,inactive,inactive,inactive,–,–
CCCCCCC(C)(C)c1ccc([C@@H]2C[C@H](O)CC[C@H]2CCCO)c(O)c1,–,–,inactive,–,inactive,–,–
CC1OC1P(=O)(O)O (stereo not given),–,–,inactive,inactive,inactive,inactive,–
CN(C)[C@@H]1C(=O)C(C(N)=O)=C(O)[C@@]2(O)C(=O)C3=C(O)c4c(O)ccc(Cl)c4[C@@](C)(O)[C@H]3C[C@@H]12,–,–,inactive,inactive,inactive,inactive,–
CN(N=O)c1ccc(O)c(O)c1,–,–,inactive,inactive,inactive,inactive,–
C[N+]1(C)CCC(OC(=O)C(c2ccccc2)c2ccccc2)CC1,–,–,inactive,inactive,inactive,inactive,–
